Measured values: PubChem BioAssay (NCI)
The panel holds about 83,000 compounds, 20% with a hit somewhere; the sample as a whole holds those more often.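 Growth was measured after 48 h exposure to one concentration of compound in 96-well plates. Values under 10 count as active.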 Calls of active or inactive are those of the source.

Each compound was assayed on HL-60(TB) leukemia (assay: NCI-60 one-dose screen, 48 h (100 = growth as untreated, 0 = no growth, -100 = all killed)). Details: 10 µM unless noted.
`CO[C@H](C(=O)N[C@@H](CCCCNC(=O)OCc1ccccc1)C(=O)OC(C)(C)C)[C@@H]1Cc2cc3cc(OC4CC(OC5CC(O)C(O)C(C)O5)C(O)C(C)O4)c(C)c(O)c3c(O)c2C(=O)[C@H]1OC1CC(OC2CC(OC3CC(C)(O)C(O)C(C)O3)C(O)C(C)O2)C(O)C(C)O1` (stereo partly specified) was tested, and the growth was -0.249% (active).
For `CCc1nn(Cc2ccccc2)c2nc(C)c(CCc3ccccc3)c(Cl)c12`, the growth was 82.7% (inactive).
For `COc1ccc(/C=C/C(=O)CCC(=O)O)cc1OC`, the growth was 96.7% (inactive).
In the case of `O=c1cc(CSc2nnc(-c3ccccc3)n2-c2ccc(F)cc2)c2ccc3ccccc3c2o1`, the growth is reported as 99.5% (inactive).
With `CCCc1cccc(CCC)c1NC(=O)Nc1cc(Cl)cc(Cl)c1` the growth was 101% (inactive).
With `COc1ccccc1S(=O)(=O)Nc1ccc2c3c(cc(-c4ccoc4)nc13)C(=O)N2C` the growth was 8.91% (active).
In the case of `O=c1[nH]nnc2c1ncn2C1OC(CO)C(O)C1O` (stereo unspecified), the growth is reported as 25.2% (inactive).
For `CCOC(=O)c1c(C(F)(F)F)n([O-])c2ccc(Cl)cc2[n+]1=O`, the growth was -65.2% (active).
For `CCOC(=O)[C@@H](Cc1ccccc1)NC(=O)c1[nH]c2ccc(Cl)cc2c(=O)c1C`, the growth was 104% (inactive).
With `COC1=CC(=O)OC(c2ccc(OC)cc2)C1` (stereo unspecified) the growth was 78.3% (inactive).
In the case of `O=C(NC(=S)N1CC=CCC1)c1ccccc1`, the growth is reported as 125% (inactive).
`CNc1ncc(-c2ccc(C(F)(F)F)cc2)c(NC2CCCCCC2)n1` was tested, and the growth was 57% (inactive).
`O=C1O[C@H]([C@H](O)CO)C(O)=C1O` was tested, and the growth was 99.5% (inactive).
In the case of `Cc1sc(NC(=O)c2ccc(C(C)(C)C)cc2)c(C(=O)O)c1C`, the growth is reported as 45.2% (inactive).
For `CCCCCCCCCCCCc1ccc(C(=O)/C=C/C(=O)O)cc1`, the growth was 26.6% (inactive).
For `O=C1NC(=O)C(Cc2ccc(OCc3ccc(-c4cc(F)c(F)c(F)c4)cc3)cc2)S1` (stereo unspecified), the growth was 106% (inactive).
`CCOCC(=O)C(C#N)c1ccc(Cl)c(Cl)c1` (stereo unspecified) was tested, and the growth was 102% (inactive).
`CC(=O)N1N=C(c2ccc(C)cc2)CC1c1ccc(Oc2ccc(Br)cc2)cc1` (stereo unspecified) was tested, and the growth was 94% (inactive).
With `Cc1nc2sc(C(=O)Nc3ccccc3)c(N)c2cc1C(=O)c1ccc(C(F)(F)F)cc1` the growth was 99.3% (inactive).
`c1ccc(CSc2ncccc2-c2nnc(SCCN3CCOCC3)o2)cc1` was tested, and the growth was 101% (inactive).
With `O=C(Nc1ccc(C23CC4CC(CC(c5ccccc5)(C4)C2)C3)cc1)c1cccs1` the growth was 51% (inactive).
`O=C1/C(=C\c2cn(Cc3ccccc3)c3ccc(Br)cc23)c2ccccc2N1c1c(Cl)cccc1Cl` was tested, and the growth was 97% (inactive).
In the case of `O=C(O)c1ccc(N=CC(=O)c2ccc(-c3ccccc3)cc2)cc1`, the growth is reported as 77.4% (inactive).
`CN(C)Cc1cn(-c2ncc(-c3ccc(C(F)(F)F)cc3)c(NC3CCCCCC3)n2)nn1` was tested, and the growth was 83.3% (inactive).
In the case of `CO[C@H]1CC(O[C@@H]2/C(C)=C/C[C@@H]3C[C@@H](C[C@]4(CC[C@H](C)[C@@H](C5CCCCC5)O4)O3)OC(=O)[C@@H]3C=C(C)/C(=N/O)[C@H]4OC/C(=C\C=C\[C@@H]2C)[C@]43O)O[C@@H](C)C1O` (stereo partly specified), the growth is reported as -48.7% (active).
`CC(=O)Cc1cc(-c2cc(CC(C)=O)[nH]n2)n[nH]1` was tested, and the growth was 88.1% (inactive).
For `COc1ccc(/C=C/c2c(C(=O)/C=C/c3ccc(F)cc3)c(C)nc3ccccc23)cc1`, the growth was 24.2% (inactive).
`C[n+]1cccc(CC(=O)NO)c1` was tested, and the growth was 94.7% (inactive).
With `C=C(C)[C@@H]1CC[C@]2(C(=O)O)CC[C@]3(C)[C@H](CC[C@@H]4[C@@]5(C)C[C@@H](CC#Cc6ccc(Br)cc6)C(=O)C(C)(C)[C@@H]5CC[C@]43C)[C@@H]12` the growth was 47.7% (inactive).
`COc1ccc(Nc2ncccc2NC(=O)c2cn(Cc3cccc(Oc4ccccc4)c3)nn2)cc1OC` was tested, and the growth was 55.8% (inactive).
`OCCNc1nc(NCCO)nc(Nc2ccc(C3=NN(c4cc(Cl)cc(Cl)c4)C(c4ccc(C(F)(F)F)cc4)C3)cc2)n1` (stereo unspecified) was tested, and the growth was 16.7% (inactive).
In the case of `COc1ccc(-c2n[nH]nc2-c2cc3ccccc3s2)cc1O`, the growth is reported as 2.49% (active).
With `CC(C)CNc1nc(N=[N+]=[N-])nc(NCC(C)C)n1` the growth was 48.9% [100 µM] (inactive).
In the case of `C=C(C)[C@@H]1CC[C@]2(CN)CC[C@]3(C)[C@H](CC[C@@H]4[C@@]5(C)CCCNC(C)(C)[C@@H]5CC[C@]43C)[C@@H]12`, the growth is reported as -52.8% (active).
`COC1OC(C(O)C(O)CO)C(O)C(O)C1O` (stereo unspecified) was tested, and the growth was 108% (inactive).
With `COC12C=C/C(=C(/C(=O)OCc3ccccn3)C(=O)CCCCCCCCC3(OC)C=C/C(=C(/C(=O)OCc4ccccn4)C(=O)CCCCCCCC1)O3)O2` the growth was -19% (active).
